{"source": "PubChem BioAssay AID2314", "about": "(National Center for Advancing Translational Sciences (NCATS), 2010)", "note": "Hit rate of the full screen: of about 300,000 compounds, about 37,000 (12%) were called active. This excerpt belongs to a sample that is enriched for actives. Values without a mark were called inactive. Rule as the data show it: active = max response mostly above about 13% (no sharp cut-off); inactive = mostly below about 14%."}
{"test": "Cycloheximide Counterscreen for Small Molecule Inhibitors of Shiga Toxin; also: read at 38.3 µM for the half of the compounds with a filed dose; 0% is about no effect", "conditions": "cell reporter, cycloheximide protein synthesis inhibition counterscreen; hits give high values"}
{"smiles": "COc1cnc(SCc2ccc(Cl)c(Cl)c2)nc1Cl", "max response": "2.3%"}
{"smiles": "COc1ccc(/C=C2\\SC(=S)N(CC(=O)NNC(=O)c3ccncc3)C2=O)cc1", "max response": "5.86%"}
{"smiles": "O=S(=O)(Nc1ccccc1)c1ccc(NS(=O)(=O)c2cccs2)cc1", "max response": "-2.66%"}
{"smiles": "O=S(=O)(Nc1ccc(Oc2ncccn2)c(Cl)c1)c1ccc(F)cc1", "max response": "5.26%"}
{"smiles": "Cn1ncc(Br)c1C(=O)NC1CCCC1", "max response": "-6.23%"}
{"smiles": "CC1CCC2(CC1)NC(=O)N(Cc1nnc(-c3cccs3)o1)C2=O", "note": "(centres undefined)", "max response": "7.72%"}
{"smiles": "COc1ccc(C(=O)Nc2ccccc2C(=O)N/N=C/c2ccc(O)c(OC)c2)cc1", "max response": "-7.9%"}
{"smiles": "Cc1cc(NS(=O)(=O)c2ccc(NC(=S)NC(=O)c3ccc(F)cc3Cl)cc2)no1", "max response": "-1.71%"}
{"smiles": "Cc1cccc(NC(=O)c2cc(N3C(=O)CCC3=O)ccc2Cl)n1", "max response": "-1.19%"}
{"smiles": "Cc1ccccc1OCC(=O)Nc1nc(C)c(C(=O)N(C)C)s1", "max response": "7.85%"}
{"smiles": "Cc1ccc(CNC(=O)c2c(-c3ccccc3)noc2C)cc1", "max response": "-2.32%"}
{"smiles": "CSCC[C@H](NC(=O)N1CCn2c1nc1ccccc12)C(=O)NC1CCCCC1", "max response": "19.4%"}
{"smiles": "COCCCNC(=O)Cn1cc(C(=O)C2CC2)c2ccccc21", "max response": "-2.09%"}
{"smiles": "CC(C)(CCl)C(=O)Nc1ccc(Sc2ccc(F)cc2)cc1", "max response": "31% (active)"}
{"smiles": "CCOCCn1c(-c2ccccc2)nc2ccccc21", "max response": "-1.28%"}
{"smiles": "O=C(CC1C(=O)NCCN1C(=O)c1ccc([N+](=O)[O-])cc1)Nc1cccc(Cl)c1", "note": "(centres undefined)", "max response": "5.86%"}
{"smiles": "Cc1nc2cc3c(cc2s1)OCO3", "max response": "-2.58%"}
{"smiles": "Cc1cc(NC(=O)CSc2nc(C(C)C)nc3sc4c(c23)CCC(C)C4)no1", "note": "(centres undefined)", "max response": "-1.25%"}
{"smiles": "COc1ccc2oc(N)c(C=O)c(=O)c2c1", "max response": "11.3%"}
{"smiles": "COC(=O)c1ccc(CN2CCCC(C(=O)Nc3cccc(-n4cnnn4)c3)C2)cc1", "note": "(centres undefined)", "max response": "-1.47%"}
{"smiles": "CC(=O)Nc1ccc(NC(=O)c2sc3nc4c(c(-c5ccc(C)cc5)c3c2N)CCC4)cc1", "max response": "0.359%"}
{"smiles": "CN(CC(=O)Nc1ccccc1F)CC(=O)Nc1ccccc1Br", "max response": "27.5%"}
{"smiles": "CCCn1c(C)cc(C(=O)COC(=O)c2c(C)nn(-c3ccccc3)c2C)c1C", "max response": "32.3% (active)"}
{"smiles": "O=C(Nc1ccc(-c2ccc3nncn3n2)cc1)C1CCCCC1", "max response": "16% (active)"}
{"smiles": "CCn1c(SCC(=O)N/N=C/c2ccncc2)nc2ccccc21", "max response": "-1.38%"}
{"smiles": "NNC(=O)COc1ccc(C2SCCS2)cc1", "max response": "5.31%"}
{"smiles": "Cc1ccccc1-n1c(C)cc(/C=C2\\NC(=O)NC2=O)c1C", "max response": "52% (active)"}
{"smiles": "COc1cc(C(=O)NCc2nnc(SCC(=O)c3ccc(Cl)cc3)o2)cc(OC)c1OC", "max response": "2.18%"}
{"smiles": "N#C/C(C(=S)Nc1ccccc1)=C1/NN=C(N2CCOCC2)N1c1ccccc1", "max response": "0.28%"}
{"smiles": "O=C(CNCCC1=CCCCC1)Nc1ccccc1N1CCCCCC1", "max response": "-4.26%"}
{"smiles": "O=C(NCCN1CCOC1=O)C1CCC(=O)N(CCc2ccc(Cl)cc2)C1", "note": "(centres undefined)", "max response": "-3.62%"}
{"smiles": "CCCNC(=O)CSc1nc(Cc2ccccc2)nc2ccccc12", "max response": "-5%"}
{"smiles": "Cc1c(C(=O)Nc2cccc(-c3nnc4n3CCCCC4)c2)oc2ccccc12", "max response": "13%"}
{"smiles": "COC(=O)c1ccc(COC(=O)c2cnccn2)cc1", "max response": "-1.89%"}
{"smiles": "N#Cc1c(-c2ccccc2)c(-c2ccccc2)n[nH]c1=O", "max response": "0.547%"}
{"smiles": "O=C(N/N=C/c1ccc2c(c1)OCO2)C(=O)N1CCCC1", "max response": "46.6% (active)"}
{"smiles": "CCc1ccc(OC(C)C(=O)Nc2ccc(S(=O)(=O)Nc3cc(C)on3)cc2)cc1", "note": "(centres undefined)", "max response": "-1.86%"}
{"smiles": "COc1ccc(OC)c(NC(=O)c2ccc3c(c2)C(=O)N(c2ccc(OC(C)=O)cc2)C3=O)c1", "max response": "2.74%"}
{"smiles": "CCOC(=O)C1CCN(C(=O)CN2C(=O)c3cccnc3Oc3ccc(C)cc32)CC1", "max response": "-3.81%"}
{"smiles": "CCOc1ccc(CC(=O)Nc2ccc(S(=O)(=O)Nc3cc(C)on3)cc2)cc1OCC", "max response": "-4.07%"}
{"smiles": "Cc1ccc2nc(S(=O)(=O)O)[nH]c2c1", "max response": "-7.91%"}
{"smiles": "O=C(CSc1nc(Nc2ccccc2)nc(N2CCOCC2)n1)Nc1cc(Cl)ccc1O", "max response": "7.58%"}
{"smiles": "COc1ccc(C(=O)Nc2cccnc2)cc1C(=O)Nc1cccnc1", "max response": "-0.996%"}
{"smiles": "Cc1ccc(OCc2n[nH]c(=S)n2-c2ccccc2)cc1", "max response": "-8.01%"}
{"smiles": "CC(C)CC(=O)N/C(N)=N/c1nc2ccccc2s1", "max response": "44.8% (active)"}
{"smiles": "Cc1ccccc1C(=O)Nc1ccccc1Sc1ccccc1", "max response": "-2.65%"}
{"smiles": "COc1cccc(-c2cc(C(=O)N/N=C/c3ccc(OC)c(COC(C)=O)c3)c3ccccc3n2)c1", "max response": "2.97%"}
{"smiles": "O=C(Nc1cccn(Cc2c(Cl)cccc2Cl)c1=O)c1ccc(Cl)cc1", "max response": "1.71%"}
{"smiles": "Cc1noc(/C=C/c2ccco2)c1S(=O)(=O)N1CCC(C(=O)Nc2ccc(Cl)cn2)CC1", "max response": "14.7%"}
{"smiles": "O=C(NCC(=O)N(c1ccccc1)C(C(=O)NCC1CCCO1)c1ccccc1)c1cccs1", "note": "(centres undefined)", "max response": "-2%"}
{"smiles": "CCc1cc2cc(OC)ccc2nc1SCC(=O)Nc1cc(OC)c(OC)cc1C(=O)O", "max response": "-1.72%"}
{"smiles": "CC12CCC(C(=O)N(NC(=O)c3ccccc3O)C1=O)C2(C)C", "note": "(centres undefined)", "max response": "11.2% (active)"}
{"smiles": "Cc1c(Cl)cccc1NC(=O)CCC(=O)N/N=C/c1ccco1", "max response": "-1.66%"}
{"smiles": "CC(C)c1ccc(OCC(=O)N2CCN(C)CC2)c(Br)c1", "max response": "11.3% (active)"}
{"smiles": "O=C(CN1C(=O)COc2ccccc21)Nc1ccc(F)cc1", "max response": "44.7% (active)"}
{"smiles": "O=C(Cn1c(=O)n(CC2CS2)c2ccccc21)N1CCCCC1", "note": "(centres undefined)", "max response": "0.367%"}
{"smiles": "COC(=O)Cc1cnc(NC(=O)CSc2nc(C(C)C)cc(=O)[nH]2)s1", "max response": "-1.1%"}
{"smiles": "CCOc1ccc2nc(Cl)c(C3CC(c4ccccc4)=NN3C(=O)c3cccs3)cc2c1", "note": "(centres undefined)", "max response": "-1.42%"}
{"smiles": "COCCSc1nnc(NC(=O)CCS(=O)(=O)Cc2ccccc2)s1", "max response": "-1.53%"}
{"smiles": "Cc1noc(C)c1COc1cccc(C(=O)Nc2cccnc2)c1", "max response": "-2.49%"}
{"smiles": "Cc1ccc(CN(CC(=O)NCC2CCCO2)S(=O)(=O)c2ccc(C)cc2)cc1", "note": "(centres undefined)", "max response": "-1.68%"}
{"smiles": "O=C(O)/C=C/C(=O)Nc1ccc(F)cc1F", "max response": "7.97%"}
{"smiles": "Cc1nn(CC(=O)N2CCCCC2)c(=O)c2nn(-c3ccccc3)c(C)c12", "max response": "-0.579%"}
{"smiles": "CCN1CCN(c2cc3nc(C)n(Cc4ccccc4)c(=O)c3cc2NC(=O)c2ccccc2F)CC1", "max response": "-3.92%"}
{"smiles": "CSc1nc(-c2ccco2)nn1C(=O)CCc1ccccc1", "max response": "-3.44%"}
{"smiles": "c1ccc2sc(SNC3CCCCC3)nc2c1", "max response": "43.3% (active)"}
{"smiles": "O=C(Cc1nc2ccccc2[nH]c1=O)c1ccc(Cl)cc1", "max response": "49.5% (active)"}
{"smiles": "COc1ccc(C(=O)CCC(=O)Nc2ccc(Cl)cc2)cc1", "max response": "0.287%"}
{"smiles": "Cc1c(C(=O)N2CCCc3ccccc32)oc2ccccc12", "max response": "18.8% (active)"}
{"smiles": "COc1cccc2c(N/N=C/c3ccco3)cc(C)nc12", "max response": "18.9%"}
{"smiles": "Cc1nn(-c2ccccc2)c(C)c1/C=C/C(=O)OC(C)C(N)=O", "note": "(centres undefined)", "max response": "18.6% (active)"}
{"smiles": "Cc1ccc(S(=O)(=O)c2nnn3c2nc(N2CCN(c4ccccn4)CC2)c2ccccc23)cc1", "max response": "-2.94%"}
{"smiles": "O=C(COC(=O)/C=C/c1ccc2c(c1)OCO2)NC1CCS(=O)(=O)C1", "note": "(centres undefined)", "max response": "2.81%"}
{"smiles": "CC(=O)Nc1ccc(Oc2ccc3c(c2)C(=O)NC3=O)cc1", "max response": "-1.54%"}
{"smiles": "COc1cc(/C=C(/NC(=O)c2ccccc2)C(=O)Nc2cccc(O)c2)c([N+](=O)[O-])cc1OC", "max response": "-3.43%"}
{"smiles": "CCCc1cc(=O)n2[nH]c(C)c(-c3ccc(Cl)cc3)c2n1", "max response": "-2.56%"}
{"smiles": "CSCCNCc1cn(-c2ccc(F)cc2F)nc1-c1ccccc1C", "max response": "-0.8%"}
{"smiles": "CC(=O)Nc1c2c(nn1-c1ccc(C)cc1C)CS(=O)C2", "note": "(centres undefined)", "max response": "-1.87%"}
{"smiles": "O=C(CC1CCCCC1)NCc1ccc(F)cc1", "max response": "24.8% (active)"}
{"smiles": "CCCc1nn(C)c2c(=O)[nH]c(-c3cc(S(N)(=O)=O)ccc3OCC)nc12", "max response": "-4.06%"}
{"smiles": "COc1ccc(OCCn2ccnc2C)cc1", "max response": "-3.23%"}
{"smiles": "COC1=C/C(=C/c2c(N)n3nc(CC(=O)N4CCOCC4)sc3nc2=O)C=CC1=O", "max response": "21.2%"}
{"smiles": "NS(=O)(=O)c1ccc2nc(NC(=O)C3=COCCO3)sc2c1", "max response": "31% (active)"}
{"smiles": "CCCCC1(C(=O)OCC)NC(c2ccc(O)cc2)C2C(=O)N(c3ccccc3)C(=O)C21", "note": "(centres undefined)", "max response": "-1.77%"}
{"smiles": "O=C(CN1CCN(c2ccc(Cl)cc2)CC1)N1CCCC1", "max response": "6.76%"}
{"smiles": "COc1cccc(C(=O)Nc2cc3c(cc2Br)OCCCO3)c1", "max response": "86.1% (active)"}
{"smiles": "CC(C)(C)C(=O)NC1CC2CCCC(C1)N2C(=O)Nc1ccccc1F", "note": "(centres undefined)", "max response": "-1.8%"}
{"smiles": "O=C(NNS(=O)(=O)c1ccc([N+](=O)[O-])cc1)C1CCCCC1", "max response": "10.1%"}
{"smiles": "CCN(CC)N=Nc1cccc(NC(C)=O)c1", "max response": "15.1% (active)"}
{"smiles": "O=S(=O)(c1ccc(-c2ccno2)s1)N1CCCCC1", "max response": "-3.51%"}
{"smiles": "CCC(C)(C)NC(=O)CN(C(=O)C(=O)Nc1ccc2c(c1)OCCO2)C(C)(C)CC", "max response": "-5.87%"}
{"smiles": "c1ccc(-c2nc(NCc3ccco3)c3ccccc3n2)cc1", "max response": "16.8% (active)"}
{"smiles": "Cc1ccc(-c2nnc(CN3CCN(C)CC3)o2)cc1", "max response": "11.1%"}
{"smiles": "CCOC(=O)C1CCN(C(=O)COc2cc(C)c(Br)c(C)c2)CC1", "max response": "-0.76%"}
